In paper PMC7862700, “An all-to-all approach to the identification of sequence-specific readers for epigenetic DNA modifications on cytosine” one finds binding signal data, which are given here for 7 sequences.

Common to all, as to assay: DAPPL (digital affinity profiling via proximity ligation, sequencing); 10 mM Tris-HCl pH 7.5, 50 mM NaCl, 1 mM DTT, 4% glycerol, room temperature, 30 min; GST-TFs on glutathione beads, 16-mer random dsDNA library, 0.1% formaldehyde crosslink after washing; high values mean tight binding
Common to all, as to settings: protein: recombinant; tags: N-terminal GST; dsDNA, one strand shown

For test [1], the target named is T1, FLI1 (Homo sapiens, UniProt Q01543 1-452).
T1 sequence: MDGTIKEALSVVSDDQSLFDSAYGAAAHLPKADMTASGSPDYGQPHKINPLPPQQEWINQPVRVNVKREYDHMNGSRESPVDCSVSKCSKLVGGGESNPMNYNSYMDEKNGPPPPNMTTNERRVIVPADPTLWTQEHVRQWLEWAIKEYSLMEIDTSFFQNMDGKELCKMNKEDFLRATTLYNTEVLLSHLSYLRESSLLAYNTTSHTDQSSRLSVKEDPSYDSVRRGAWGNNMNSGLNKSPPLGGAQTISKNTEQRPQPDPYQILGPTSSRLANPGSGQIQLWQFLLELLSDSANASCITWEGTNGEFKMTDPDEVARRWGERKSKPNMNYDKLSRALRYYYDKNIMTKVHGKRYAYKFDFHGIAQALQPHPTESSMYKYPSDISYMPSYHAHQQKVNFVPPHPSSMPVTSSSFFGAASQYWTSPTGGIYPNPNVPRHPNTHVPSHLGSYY
In outline:
(§1)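 Pools were built from human transcription factors expressed in yeast as GST fusions, captured on glutathione beads and DNA-barcoded, along with a tag-only sample. Incubation with 200 nmole of a 16-mer random double-stranded DNA library lasted 30 min at room temperature in Tris/NaCl/DTT/glycerol buffer, and was followed by washing, 0.1% formaldehyde crosslinking, proximity ligation, PCR amplification and Illumina NextSeq500 sequencing. Binding signal is the quotient of each hexamer's read frequency for a factor and its frequency for the tag-only sample.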

For test [2], the target named is T2, ELK1 (Homo sapiens, UniProt P19419 1-428).
T2 sequence: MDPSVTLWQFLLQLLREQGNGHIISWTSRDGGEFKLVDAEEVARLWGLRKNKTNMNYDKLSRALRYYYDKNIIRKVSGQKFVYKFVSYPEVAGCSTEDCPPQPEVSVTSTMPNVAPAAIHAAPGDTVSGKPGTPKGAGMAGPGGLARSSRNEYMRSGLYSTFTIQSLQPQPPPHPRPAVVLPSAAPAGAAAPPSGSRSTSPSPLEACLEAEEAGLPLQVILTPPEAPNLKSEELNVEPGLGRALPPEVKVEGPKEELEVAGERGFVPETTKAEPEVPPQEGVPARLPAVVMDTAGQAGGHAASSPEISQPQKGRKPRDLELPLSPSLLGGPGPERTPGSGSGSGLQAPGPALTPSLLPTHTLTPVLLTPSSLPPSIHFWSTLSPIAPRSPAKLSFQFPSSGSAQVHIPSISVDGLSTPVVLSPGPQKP
In outline:
as §1

Test [3] concerns the target T3, GABPA (Homo sapiens, UniProt Q06546 1-454).
T3 sequence: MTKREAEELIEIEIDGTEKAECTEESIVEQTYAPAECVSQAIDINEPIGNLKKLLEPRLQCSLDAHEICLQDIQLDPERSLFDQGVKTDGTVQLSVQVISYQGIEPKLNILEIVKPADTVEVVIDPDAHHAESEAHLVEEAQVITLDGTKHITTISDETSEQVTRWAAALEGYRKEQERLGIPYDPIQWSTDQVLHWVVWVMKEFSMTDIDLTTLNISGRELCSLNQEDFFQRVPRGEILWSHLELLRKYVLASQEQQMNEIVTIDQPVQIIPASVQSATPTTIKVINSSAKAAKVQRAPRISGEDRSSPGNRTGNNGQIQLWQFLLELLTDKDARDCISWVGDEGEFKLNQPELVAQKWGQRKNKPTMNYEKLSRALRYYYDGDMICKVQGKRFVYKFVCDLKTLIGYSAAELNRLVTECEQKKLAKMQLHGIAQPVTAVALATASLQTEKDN
In short, it runs like this:
as §1

Test [4] addresses T4, ERG (Homo sapiens, UniProt P11308 1-479).
T4 sequence: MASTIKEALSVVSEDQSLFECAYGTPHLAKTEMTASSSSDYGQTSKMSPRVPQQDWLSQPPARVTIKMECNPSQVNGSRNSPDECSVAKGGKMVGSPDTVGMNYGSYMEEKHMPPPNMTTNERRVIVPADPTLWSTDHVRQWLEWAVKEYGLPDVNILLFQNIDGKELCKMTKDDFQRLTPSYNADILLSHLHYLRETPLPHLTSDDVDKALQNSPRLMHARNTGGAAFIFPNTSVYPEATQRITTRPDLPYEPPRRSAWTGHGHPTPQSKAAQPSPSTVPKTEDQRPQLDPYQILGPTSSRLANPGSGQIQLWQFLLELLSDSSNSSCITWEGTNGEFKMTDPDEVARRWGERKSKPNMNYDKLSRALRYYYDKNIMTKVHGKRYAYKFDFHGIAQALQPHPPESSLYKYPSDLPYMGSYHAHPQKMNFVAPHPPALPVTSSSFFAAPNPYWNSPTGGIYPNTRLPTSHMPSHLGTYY
In short, it runs like this: as §1

In test [5] the target is ELF1 (Homo sapiens, UniProt P32519 1-619). In short, it runs like this: as §1
For test [6], the target named is T5, EHF (Homo sapiens, UniProt Q9NZC4 1-300).
T5 sequence: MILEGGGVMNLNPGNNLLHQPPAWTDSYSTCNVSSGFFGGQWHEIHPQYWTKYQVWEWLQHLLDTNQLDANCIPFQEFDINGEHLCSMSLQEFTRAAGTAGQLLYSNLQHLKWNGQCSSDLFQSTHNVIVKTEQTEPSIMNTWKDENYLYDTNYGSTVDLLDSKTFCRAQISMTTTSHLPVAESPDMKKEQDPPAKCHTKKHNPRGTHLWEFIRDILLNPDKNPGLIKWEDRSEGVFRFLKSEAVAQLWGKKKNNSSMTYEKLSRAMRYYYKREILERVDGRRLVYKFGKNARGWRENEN
In outline: as §1

The target of test [7] is SPI1 (Homo sapiens, UniProt P17947 1-270). In short, it runs like this:
as §1

Test [8] has as its target SPIB (Homo sapiens, UniProt Q01892 1-262). In short, it runs like this: as §1
The target of test [9] is T6, ELK3 (Homo sapiens, UniProt P41970 1-407).
T6 sequence: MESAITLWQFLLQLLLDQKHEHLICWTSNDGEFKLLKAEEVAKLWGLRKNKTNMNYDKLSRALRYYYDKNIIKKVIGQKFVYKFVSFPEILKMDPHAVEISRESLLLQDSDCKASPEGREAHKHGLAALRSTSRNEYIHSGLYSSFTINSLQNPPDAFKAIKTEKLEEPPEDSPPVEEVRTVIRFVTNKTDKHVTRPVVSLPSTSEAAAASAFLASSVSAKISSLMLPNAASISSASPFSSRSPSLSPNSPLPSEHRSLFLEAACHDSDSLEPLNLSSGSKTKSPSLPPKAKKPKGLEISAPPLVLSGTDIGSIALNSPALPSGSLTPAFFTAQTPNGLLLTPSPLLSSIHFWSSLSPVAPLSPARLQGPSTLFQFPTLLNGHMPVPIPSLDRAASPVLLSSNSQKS
In short, it runs like this: as §1

Chain of SPIB (Q01892 whole entry): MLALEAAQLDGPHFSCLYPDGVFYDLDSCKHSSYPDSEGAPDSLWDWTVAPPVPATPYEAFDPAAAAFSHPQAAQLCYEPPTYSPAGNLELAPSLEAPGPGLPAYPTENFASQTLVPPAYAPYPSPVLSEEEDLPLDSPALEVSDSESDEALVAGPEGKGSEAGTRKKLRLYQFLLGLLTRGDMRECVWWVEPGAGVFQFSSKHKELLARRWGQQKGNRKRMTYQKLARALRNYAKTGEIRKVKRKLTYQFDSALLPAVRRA
Chain of ELF1 (P32519 whole entry): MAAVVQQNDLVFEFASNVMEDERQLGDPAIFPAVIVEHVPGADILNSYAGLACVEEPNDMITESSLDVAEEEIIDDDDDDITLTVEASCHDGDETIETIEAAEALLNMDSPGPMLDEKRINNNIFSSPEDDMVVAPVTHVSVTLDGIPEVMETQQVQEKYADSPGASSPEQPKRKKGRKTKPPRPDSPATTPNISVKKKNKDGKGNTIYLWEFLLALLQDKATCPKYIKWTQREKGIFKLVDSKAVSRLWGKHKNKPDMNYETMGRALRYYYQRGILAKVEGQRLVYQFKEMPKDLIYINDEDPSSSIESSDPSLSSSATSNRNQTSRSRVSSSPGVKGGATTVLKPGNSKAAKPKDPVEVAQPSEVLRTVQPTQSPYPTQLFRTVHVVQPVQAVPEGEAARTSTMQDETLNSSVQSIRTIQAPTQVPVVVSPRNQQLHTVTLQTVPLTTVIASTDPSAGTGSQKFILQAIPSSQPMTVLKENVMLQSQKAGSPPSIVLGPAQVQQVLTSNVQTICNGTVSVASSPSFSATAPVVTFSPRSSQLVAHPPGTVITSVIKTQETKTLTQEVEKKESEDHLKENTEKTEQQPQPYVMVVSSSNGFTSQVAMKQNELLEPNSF

As for AAATCT, the binding signal is 1.28 fold enrichment (6-mer frequency, TF over GST control) in [1]; 1.21 fold enrichment (6-mer frequency, TF over GST control) in [2]; 1.23 fold enrichment (6-mer frequency, TF over GST control) in test [3]; 1.31 fold enrichment (6-mer frequency, TF over GST control) in [4]; 1.3 fold enrichment (6-mer frequency, TF over GST control) in test [5]; 1.2 fold enrichment (6-mer frequency, TF over GST control) in [6]. Moreover, the binding signal in test [7] is 1.14 fold enrichment (6-mer frequency, TF over GST control); in [8] it was 1.29 fold enrichment (6-mer frequency, TF over GST control); in test [9] it was 1.22 fold enrichment (6-mer frequency, TF over GST control).

For TTGCAT, the binding signal in test [1] was 1.5 fold enrichment (6-mer frequency, TF over GST control); in [2], 1.43 fold enrichment (6-mer frequency, TF over GST control); in test [3] it was 1.52 fold enrichment (6-mer frequency, TF over GST control); in [4] it was 1.37 fold enrichment (6-mer frequency, TF over GST control); in test [5], 1.39 fold enrichment (6-mer frequency, TF over GST control); in test [6], 1.4 fold enrichment (6-mer frequency, TF over GST control). Also, the binding signal is 1.44 fold enrichment (6-mer frequency, TF over GST control) in test [7]; 1.38 fold enrichment (6-mer frequency, TF over GST control) in [8]; 1.42 fold enrichment (6-mer frequency, TF over GST control) in [9].

On to TATGAA, for which the binding signal is 1.18 fold enrichment (6-mer frequency, TF over GST control) in test [1]; 1.17 fold enrichment (6-mer frequency, TF over GST control) in test [2]; 1.21 fold enrichment (6-mer frequency, TF over GST control) in test [3]; 1.14 fold enrichment (6-mer frequency, TF over GST control) in [4]; 1.18 fold enrichment (6-mer frequency, TF over GST control) in [5]; 1.12 fold enrichment (6-mer frequency, TF over GST control) in test [6]. The binding signal is 1.19 fold enrichment (6-mer frequency, TF over GST control) in test [7]; 1.17 fold enrichment (6-mer frequency, TF over GST control) in test [8]; 1.16 fold enrichment (6-mer frequency, TF over GST control) in test [9].

On to CTTAGT, for which the binding signal was 1.17 fold enrichment (6-mer frequency, TF over GST control) in [1]; 1.17 fold enrichment (6-mer frequency, TF over GST control) in test [2]; 1.2 fold enrichment (6-mer frequency, TF over GST control) in test [3]; 1.18 fold enrichment (6-mer frequency, TF over GST control) in test [4]; 1.25 fold enrichment (6-mer frequency, TF over GST control) in [5]; 1.22 fold enrichment (6-mer frequency, TF over GST control) in test [6]. The binding signal in test [7] was 1.07 fold enrichment (6-mer frequency, TF over GST control); in [8], 1.19 fold enrichment (6-mer frequency, TF over GST control); in test [9], 1.19 fold enrichment (6-mer frequency, TF over GST control).

Take TTCAGG: the binding signal in [1] is 1.2 fold enrichment (6-mer frequency, TF over GST control); in test [2], 1.14 fold enrichment (6-mer frequency, TF over GST control); in test [3], 1.15 fold enrichment (6-mer frequency, TF over GST control); in [4], 1.12 fold enrichment (6-mer frequency, TF over GST control); in [5] it was 1.1 fold enrichment (6-mer frequency, TF over GST control); in test [6] it was 1.11 fold enrichment (6-mer frequency, TF over GST control). For the same sequence, the binding signal in test [7] is 1.22 fold enrichment (6-mer frequency, TF over GST control); in test [8] it was 1.1 fold enrichment (6-mer frequency, TF over GST control); in test [9], 1.09 fold enrichment (6-mer frequency, TF over GST control).

Consider ATGCTA, for which the binding signal is 1.21 fold enrichment (6-mer frequency, TF over GST control) in test [1]; 1.2 fold enrichment (6-mer frequency, TF over GST control) in test [2]; 1.25 fold enrichment (6-mer frequency, TF over GST control) in [3]; 1.27 fold enrichment (6-mer frequency, TF over GST control) in [4]; 1.23 fold enrichment (6-mer frequency, TF over GST control) in [5]; 1.28 fold enrichment (6-mer frequency, TF over GST control) in test [6]. The binding signal is 1.22 fold enrichment (6-mer frequency, TF over GST control) in test [7]; 1.21 fold enrichment (6-mer frequency, TF over GST control) in [8]; 1.37 fold enrichment (6-mer frequency, TF over GST control) in test [9].

On to CGCGCT, for which the binding signal in test [1] was 1.25 fold enrichment (6-mer frequency, TF over GST control); in test [2], 1.32 fold enrichment (6-mer frequency, TF over GST control); in test [3] it was 1.13 fold enrichment (6-mer frequency, TF over GST control); in [4], 1.13 fold enrichment (6-mer frequency, TF over GST control); in test [5], 1.18 fold enrichment (6-mer frequency, TF over GST control); in test [6] it was 1.17 fold enrichment (6-mer frequency, TF over GST control). The binding signal in test [7] is 1.1 fold enrichment (6-mer frequency, TF over GST control); in test [8], 1.27 fold enrichment (6-mer frequency, TF over GST control); in [9], 1.21 fold enrichment (6-mer frequency, TF over GST control).
